According to PubChem BioAssay AID588432 (Broad Institute, 2011):
The source made the active and inactive calls.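 Rule for the calls: active = luciferase inhibitors whose fitted dose curve gives a half-maximal potency within ten times the top tested dose; inconclusive = flat curve with 30 to 70% inhibition, or a poor fit; inactive = the rest.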

experiment: ADP-Glo luciferase interference without Dyrk1A, dose response, artefact control for Dyrk1A inhibitor project, biochemical, luminescence, cherry-pick, set 04 (AID 588432); conditions: ADP-Glo luminescence without kinase, luciferase artifact; series mostly up to 12 µM

outcome, inactive:
Clc1ccc(CNc2nccc(-c3ccc4[nH]ncc4c3)n2)cc1Cl
Clc1ccc(CNc2cc(-c3ccc4c(c3)OCO4)ncn2)cc1
c1cncc(CNc2ccnc(-c3ccc4cn[nH]c4c3)n2)c1
FC(F)(F)c1cccc(Nc2nccc(-c3ccc4c(c3)OCO4)n2)c1
Clc1ccc(CNc2nccc(-c3ccc4c(c3)OCCO4)n2)cc1Cl
CN(Cc1ccco1)c1ncnc2ccc(-c3ccc4c(c3)OCO4)cc12
Cc1c(-c2ccnc(NCc3ccc(Cl)cc3)n2)sc(=O)n1C
c1cncc(CNc2nccc(-c3ccc4cn[nH]c4c3)n2)c1
Cc1c(-c2ccnc(NCc3cccnc3)n2)sc(=O)n1C
Cc1ccc(CN(C)c2ncnc3ccc(-c4ccc5c(c4)OCO5)cc23)o1
Clc1ccc(CNc2ncncc2-c2ccc3c(c2)OCO3)cc1
COc1ccc(-c2nccc(NCc3ccc(C)cc3)n2)cc1
Cn1ccc2cc(-c3ccc4ncnc(NCc5ccc6c(c5)OCO6)c4c3)ccc21
CS(=O)(=O)CCNCc1ccc(-c2ccc3ncnc(Nc4ccc(OCc5cccc(F)c5)c(Cl)c4)c3c2)o1
CCN(Cc1cccs1)c1ncnc2ccc(-c3ccc4c(c3)OCO4)cc12
Cc1ccsc1CN(C)c1ncnc2ccc(-c3ccc(CO)o3)cc12
